Data on six molecules can be found in PubChem BioAssay AID1347136 (National Center for Advancing Translational Sciences (NCATS), 2019).

This is one part of the list. Results filed as inconclusive are left out. Activity calls are given as the source filed them. Calls follow the shape of the dose curve; as a rule, active = well fitted inhibition curve with a large enough effect; inconclusive = small, poorly fitted or top-dose-only effect; inactive = no such curve, though single readings can be large or run the other way.

A short description of the assay: qHTS of pediatric cancer cell lines to identify multiple opportunities for drug repurposing: Orthogonal 3D viability screen for SJ-GBM2 cells. As to conditions: SJ-GBM2 3D spheroid viability, PI/Hoechst imaging, 72 h. The source says:
Drug repurposing or repositioning has been offered as a strategy for drug development in oncology programs. This approach has special potential for childhood cancers and other rare or orphan diseases, where the expected return on new drug development has been a disincentive to pharmaceuticals. […] In this project we exploit the poly-pharmacology of drugs to discover new indications via phenotypic screening of a panel of 19 well-characterized cell lines derived from solid tumors seen in children and adolescents. The goal is to identify approved drugs with previously unrecognized anticancer properties that has the potential to reveal new mechanisms and biological processes involved in carcinogenesis or drug resistance. We employed a titration-based paradigm (quantitative high-throughput screening or qHTS), where all compounds were tested at multiple concentrations for their effect on cell viability. Concentration-response curves (CRCs) were derived directly from the primary screen, and both potency and efficacy values were used to identify compounds with robust bioactivity profiles. […] These two assays will be used to validate active compounds and assess the correlation of compound's potency in 2D vs 3D cultures on selected cell lines. Assay Submitter: Nathalia J. Martinez, National Center for Advancing Translational Sciences, National Institutes of Health, Rockville, MD, USA; email: natalia.martinez@nih.gov Shen, M et al. Quantitative high-throughput phenotypic screening of pediatric cancer cell lines identifies multiple opportunities for drug repurposing. Oncotarget 2017 Dec 19;9(4):4758-4772. PMID 29435139.
The cells were obtained from University of North Carolina (UNC), Pediatric Preclinical Testing Program (PPT), and Coriell Institute (CI). qHTS viability in 3D culture: Cells were assayed in phenol red-free growth media at a density of 1,000 cells/well, with the exception of Daoy, and SH-N-SH which were assayed at 1,500 cells/ well. Thirty muL of cells were dispensed into 384-well, ULA, round bottom plates (Corning) using a Multidrop dispenser. Plates were spun down at 1,000 rpm for 1 min and incubated at 37 degrees C, 5% CO2, under a humidified atmosphere for either 24 (Daoy) or 48 hours (all other cell lines) to allow spheroid formation. Ninety-two nanoliter of compounds and controls (neutral control DMSO or positive control bortezomib at final concentrations of 0.5 µM) were subsequently transferred via GNF Pintool. Plates were sealed using a breathable seal (Diversified Biotech, Dedham, MA) and incubated for 72 hours at 37 degrees C. Spheroid viability was first determined by high-content imaging using Hoechst 33342 and Propidium Iodide (PI, ThermoFisher Scientific), followed by addition of CellTiter-Glo 3D (Promega). Specifically, 3 µL/well of PBS containing a 1:500 dilution of both dyes was dispensed using Multidrop. Dyes were incubated for 1 hour before imaging using the Celigo Image Cytometer. Then, 20 µl of CellTiter-Glo 3D were added per well. Plates were incubated for 30 min at RT on a VWR microplate shaker (300 rpm) and analyzed for luminescence intensity using a ViewLux High-throughput CCD imager equipped with clear filters. Image analysis was done using the Celigo Tumorsphere 1+2+3 application software as previously described. Briefly, spheroids were first identified using bright-field image segmentation, and then the fluorescent intensities of PI and Hoechst 3342 were obtained using red (EX: 531/40 nm, EM: 629/53 nm) and blue (EX: 377/50 nm, EM: 470/22 nm) filters, respectively. The data were exported to Excel, and the average fluorescent intensities were used to calculate the ratio of PI over Hoechst, which was used to quantify viability. Percent activity based on neutral and positive control bortezomib was derived.
On the technique in general: qHTS replaces the single test concentration by a dilution series.
In the case of `COC(=O)Nc1nc2ccc(Sc3ccccc3)cc2[nH]1`, the Potency is 574 nM (active).

Consider `CC(NCc1ccc2c(c1)nc(NC(=O)c1ccc(-c3cn[nH]c3)s1)n2CC(C)(C)O)C(C)(C)C` (stereo unspecified), for which the Potency was 162 nM (active).

For `CC[C@]1(O)C[C@@H]2CN(CCc3c([nH]c4ccccc34)[C@@](C(=O)OC)(c3cc4c(cc3OC)N(C)[C@H]3[C@@](O)(C(=O)OC)[C@H](OC(C)=O)[C@]5(CC)C=CCN6CC[C@]43[C@@H]65)C2)C1`, the Potency was 40.6 nM (active).

For the molecule `CC[C@H]1CN2CCc3cc(OC)c(OC)cc3[C@@H]2C[C@@H]1C[C@H]1NCCc2cc(OC)c(OC)cc21`, the Potency is 72.2 nM (active).

Turning to `CC1(C)O[C@@H]2C[C@@H]3[C@H]4C[C@@H](F)C5=CC(=O)C=C[C@]5(C)[C@@]4(F)[C@@H](O)C[C@]3(C)[C@]2(C(=O)CO)O1`, the Potency was 574 nM (active).

As for `COc1c(C)c2c(c(O)c1C/C=C(\C)CCC(=O)O)C(=O)OC2`, the Potency was 722 nM (active).
